Targets with a hit are over-represented here; the source holds about 8,800 in all. About 0.5% of all pairs of compound and target were hits.
Tests used:
Assay in all cases: log2 fold change, soluble protein after heating vs DMSO (PISA); higher = thermal stabilisation; K562 lysate, 10 uM; active = over 0.2 and 3.5 SD of the protein, either way, in both replicates (recomputed)
erlotinib = compound: C#Cc1cccc(Nc2ncnc3cc(OCCOC)c(OCCOC)cc23)c1 [erlotinib]
Method in brief: (§1)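 Following dounce homogenisation of K562 pellets in PBS pH 7.4 with 1 mM MgCl2, crude extract at 1 mg/mL protein was incubated for 30 min with 10 μM compound. Aliquots were then heated for 3 min over 48°C-58°C and pooled, NP-40 was added to 0.5% at 4°C, and soluble protein was recovered as the supernatant at 21,000xg for 90 min. Channel-sum-equalised TMTpro 16plex LC-MS/MS quantified this protein. Each value, from duplicates, is a log-two fold change in thermal stability relative to solvent controls.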

[1] = compound: C/C(=N\NC(=O)C1=CC(=CC=C1)S(=O)(=O)N2CCOCC2)/C3=C(C=CC(=C3)Cl)O
Method in brief: as §1

[2] = compound: C1=CC(=CC=C1C2=NC3=C(N2)C=C(C=C3)C(=O)N)OC4=CC=C(C=C4)Cl
Method in brief: as §1

[3] = compound: C1=CC2=C(C=CC(=C2)/C=C\3/C(=O)NC(=NCC4=CC=CS4)S3)N=C1
Method in brief: as §1

[4] = compound: C1=CC2=NC=CN=C2C=C1/C=C/3\C(=O)NC(=O)S3
Method in brief: as §1

[5] = compound: C1=CC=C(C=C1)C2=NC(=C(N2)C3=CC=NC=C3)C4=CC(=C(C=C4)Cl)O
Method in brief: as §1

[6] = compound: C1=CC=C2C(=C1)C3=NNC4=CC=CC(=C43)C2=O
Method in brief: as §1

[7] = compound: C1CCN(C1)C(=O)NC2=CC=CC(=C2)NC3=NC=C(C(=N3)NCCC4=CN=CN4)Br
Method in brief: as §1

[8] = compound: C1CN(CCC1(CC2=CC=C(C=C2)Cl)N)C3=NC=NC4=C3C=CN4
Method in brief: as §1

IRAK-1-4 Inhibitor I = compound: C1COCCN1CCN2C3=CC=CC=C3N=C2NC(=O)C4=CC(=CC=C4)[N+](=O)[O-] [IRAK-1-4 Inhibitor I]
Method in brief: as §1

ibrutinib = compound: C=CC(=O)N1CCC[C@@H](n2nc(-c3ccc(Oc4ccccc4)cc3)c3c(N)ncnc32)C1 [ibrutinib]
Method in brief: as §1

[9] = compound: CC(=O)c1cnc2ccc(-c3cc(Cl)c(O)c(Cl)c3)nc2c1N[C@H]1CC[C@H](CN(C)C)CC1
Method in brief: as §1

ralimetinib = compound: CC(C)(C)Cn1c(N)nc2ccc(-c3[nH]c(C(C)(C)C)nc3-c3ccc(F)cc3)nc21 [ralimetinib]
Method in brief: as §1

[10] = compound: CC(C)(O)CC(=O)NCCn1ccc2ncnc(Nc3ccc(Oc4cccc(C(F)(F)F)c4)c(Cl)c3)c21
Method in brief: as §1

[11] = compound: CC(C)C1=C2N=C(C=C(N2N=C1)NCC3=CC=CC=C3)NCCCCCCN
Method in brief: as §1

[12] = compound: CC1=C(C(CC(=O)N1)C2=CC=C(C=C2)C(F)(F)F)C(=O)NC3=C(C=C4C(=C3)C=NN4)F
Method in brief: as §1

[13] = compound: CC1=C(C2=C(C=C1)C(=O)C3=CC=CC=C3N2CCCN)C
Method in brief: as §1

[14] = compound: CC1=C(C=C(C=C1)NC(=O)C2=CC(=CC=C2)C(C)(C)C#N)NC3=CC4=C(C=C3)N=CN(C4=O)C
Method in brief: as §1

[15] = compound: CC1=C(C=C(C=C1)NC(=O)C2=CC(=CC=C2)N(C)C)NC(=O)C3=CC=C(C=C3)O
Method in brief: as §1

[16] = compound: CC1=CC=C(C=C1)SC2=C3C=C(SC3=CN=C2)C(=O)N
Method in brief: as §1

Measured: log2 fold change

IL18R1 (UniProt Q13478)
Chain of UniProt Q13478 (Q13478 whole entry, looked up): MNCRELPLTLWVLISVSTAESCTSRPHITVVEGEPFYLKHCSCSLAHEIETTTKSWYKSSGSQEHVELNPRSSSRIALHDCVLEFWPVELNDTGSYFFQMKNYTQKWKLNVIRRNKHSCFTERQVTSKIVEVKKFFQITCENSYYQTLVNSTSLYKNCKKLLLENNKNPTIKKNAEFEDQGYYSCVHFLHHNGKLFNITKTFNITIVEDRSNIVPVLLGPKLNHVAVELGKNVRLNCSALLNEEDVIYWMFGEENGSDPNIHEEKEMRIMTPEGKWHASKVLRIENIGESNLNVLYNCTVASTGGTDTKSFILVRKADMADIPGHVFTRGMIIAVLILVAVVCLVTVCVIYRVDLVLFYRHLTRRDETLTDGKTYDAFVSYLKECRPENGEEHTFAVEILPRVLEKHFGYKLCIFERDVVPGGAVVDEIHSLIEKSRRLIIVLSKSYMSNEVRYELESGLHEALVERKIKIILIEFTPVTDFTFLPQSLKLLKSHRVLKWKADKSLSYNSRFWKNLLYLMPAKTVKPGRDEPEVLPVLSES
inactive: erlotinib -0.029 | [1] -0.493 | [2] -0.136 | [3] 0.147 | [4] 0.041 | [5] 0.152 | [6] 0.079 | [7] -0.155 | [8] 0.058 | IRAK-1-4 Inhibitor I -0.043 | ibrutinib -0.177 | [9] 0.117 | ralimetinib -0.261 | [10] -0.463 | [11] 0.053 | [12] -0.066 | [13] -0.031 | [14] 0.061 | [15] 0.15 | [16] 0.097

HSD17B10 (UniProt Q99714)
Chain of UniProt Q99714 (Q99714 whole entry, looked up): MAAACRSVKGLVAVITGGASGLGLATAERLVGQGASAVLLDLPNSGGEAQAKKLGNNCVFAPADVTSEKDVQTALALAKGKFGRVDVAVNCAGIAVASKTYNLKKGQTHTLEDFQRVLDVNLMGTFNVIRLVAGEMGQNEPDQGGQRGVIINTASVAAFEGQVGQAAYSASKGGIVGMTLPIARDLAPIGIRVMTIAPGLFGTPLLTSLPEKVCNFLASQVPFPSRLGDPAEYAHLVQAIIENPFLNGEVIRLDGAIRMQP
inactive: erlotinib 0.018 | [1] -0.044 | [2] 0.035 | [3] -0.023 | [4] 0.01 | [5] 0.016 | [6] -0.054 | [7] -0.03 | [8] 0.054 | IRAK-1-4 Inhibitor I 0.012 | ibrutinib -0.012 | [9] -0.018 | ralimetinib 0.004 | [10] -0.003 | [11] 0 | [12] -0.026 | [13] -0.031 | [14] -0.018 | [15] -0.007 | [16] -0.025

IMMT (UniProt C9J406)
inactive: erlotinib 0.077 | [1] 0.041 | [2] -0.028 | [3] 0.001 | [4] 0.043 | [5] 0.028 | [6] -0.032 | [7] -0.222 | [8] 0.325 | IRAK-1-4 Inhibitor I -0.016 | ibrutinib 0.119 | [9] 0.046 | ralimetinib 0.126 | [10] -0.14 | [11] -0.096 | [12] 0.099 | [13] -0.03 | [14] -0.002 | [15] 0.012 | [16] -0.015

HNRNPD isoform 3 (UniProt Q14103)
inactive: erlotinib -0.056 | [1] -0.133 | [2] -0.1 | [3] -0.181 | [4] -0.036 | [5] -0.11 | [6] 0.021 | [7] 0.108 | [8] -0.043 | IRAK-1-4 Inhibitor I -0.057 | ibrutinib -0.081 | [9] -0.065 | ralimetinib -0.046 | [10] 0.104 | [11] -0.026 | [12] -0.096 | [13] -0.052 | [14] 0 | [15] 0.036 | [16] -0.007

HNRNPM (UniProt P52272)
Chain of UniProt P52272 (P52272 whole entry, looked up): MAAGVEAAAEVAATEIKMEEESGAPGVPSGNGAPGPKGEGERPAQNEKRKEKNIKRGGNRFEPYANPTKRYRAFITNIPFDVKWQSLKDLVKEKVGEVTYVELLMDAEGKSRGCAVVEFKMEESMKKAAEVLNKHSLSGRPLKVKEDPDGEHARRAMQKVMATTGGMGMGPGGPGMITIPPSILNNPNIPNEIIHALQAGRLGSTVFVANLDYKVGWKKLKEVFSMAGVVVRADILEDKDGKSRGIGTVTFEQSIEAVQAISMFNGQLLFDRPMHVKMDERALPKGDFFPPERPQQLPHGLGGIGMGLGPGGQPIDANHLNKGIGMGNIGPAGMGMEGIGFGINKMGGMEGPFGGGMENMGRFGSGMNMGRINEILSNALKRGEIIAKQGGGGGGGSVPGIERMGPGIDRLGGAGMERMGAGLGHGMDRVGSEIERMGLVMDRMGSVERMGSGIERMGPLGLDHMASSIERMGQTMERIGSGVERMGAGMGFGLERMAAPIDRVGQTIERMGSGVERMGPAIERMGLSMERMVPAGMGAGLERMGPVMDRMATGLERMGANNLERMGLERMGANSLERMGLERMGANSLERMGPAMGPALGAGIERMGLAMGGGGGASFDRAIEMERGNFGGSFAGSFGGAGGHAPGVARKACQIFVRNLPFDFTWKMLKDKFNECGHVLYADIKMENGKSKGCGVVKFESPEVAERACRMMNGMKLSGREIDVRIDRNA
inactive: erlotinib -0.015 | [1] -0.046 | [2] 0.004 | [3] -0.022 | [4] 0.051 | [5] -0.036 | [6] -0.039 | [7] -0.022 | [8] -0.003 | IRAK-1-4 Inhibitor I 0.005 | ibrutinib -0.031 | [9] 0.024 | ralimetinib 0.034 | [10] -0.048 | [11] 0.02 | [12] 0.051 | [13] 0.062 | [14] -0.183 | [15] 0.021 | [16] 0.007

GNL3 (UniProt Q9BVP2)
inactive: erlotinib 0.004 | [1] -0.072 | [2] 0.002 | [3] 0.009 | [4] -0.062 | [5] 0.015 | [6] -0.011 | [7] 0.021 | [8] 0.014 | IRAK-1-4 Inhibitor I 0.033 | ibrutinib 0.023 | [9] -0.063 | ralimetinib -0.026 | [10] -0.021 | [11] 0.05 | [12] -0.005 | [13] -0.073 | [14] 0.009 | [15] -0.007 | [16] -0.057

HECTD3 (UniProt Q5T447)
Chain of UniProt Q5T447 (Q5T447 whole entry, looked up): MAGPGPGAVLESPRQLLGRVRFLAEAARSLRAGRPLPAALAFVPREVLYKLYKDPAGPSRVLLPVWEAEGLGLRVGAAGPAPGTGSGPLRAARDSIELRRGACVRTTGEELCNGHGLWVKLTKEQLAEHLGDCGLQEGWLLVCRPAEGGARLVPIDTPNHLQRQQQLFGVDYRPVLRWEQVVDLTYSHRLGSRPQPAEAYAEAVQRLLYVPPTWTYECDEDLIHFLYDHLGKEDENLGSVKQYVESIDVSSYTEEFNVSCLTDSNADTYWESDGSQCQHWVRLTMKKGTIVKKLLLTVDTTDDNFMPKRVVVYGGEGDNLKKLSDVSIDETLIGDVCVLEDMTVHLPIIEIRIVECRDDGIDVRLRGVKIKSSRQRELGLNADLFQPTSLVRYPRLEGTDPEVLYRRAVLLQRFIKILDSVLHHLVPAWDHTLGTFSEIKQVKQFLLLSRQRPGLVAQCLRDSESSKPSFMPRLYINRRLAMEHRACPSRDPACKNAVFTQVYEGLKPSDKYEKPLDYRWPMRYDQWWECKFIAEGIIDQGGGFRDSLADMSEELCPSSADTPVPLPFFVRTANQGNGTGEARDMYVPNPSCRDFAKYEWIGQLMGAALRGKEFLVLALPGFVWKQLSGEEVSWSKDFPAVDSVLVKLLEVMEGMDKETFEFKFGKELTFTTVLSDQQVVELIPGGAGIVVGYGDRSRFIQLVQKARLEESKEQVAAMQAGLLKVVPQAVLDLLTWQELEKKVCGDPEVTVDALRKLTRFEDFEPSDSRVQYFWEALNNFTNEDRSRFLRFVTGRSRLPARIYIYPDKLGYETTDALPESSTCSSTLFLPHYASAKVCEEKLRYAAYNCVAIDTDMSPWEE
inactive: erlotinib 0.027 | [1] 0 | [2] -0.005 | [3] 0.008 | [4] 0.022 | [5] 0.018 | [6] -0.008 | [7] -0.028 | [8] -0.026 | IRAK-1-4 Inhibitor I 0.008 | ibrutinib 0.054 | [9] 0.019 | ralimetinib 0.037 | [10] -0.027 | [11] -0.022 | [12] -0.043 | [13] 0.022 | [14] -0.014 | [15] 0.002 | [16] 0.011

GRK2 (UniProt P25098)
active: [8] 0.536
inactive: erlotinib 0.023 | [1] 0.028 | [2] 0.015 | [3] 0.115 | [4] -0.005 | [5] -0.025 | [6] -0.098 | [7] -0.026 | IRAK-1-4 Inhibitor I -0.002 | ibrutinib 0.002 | [9] 0.011 | ralimetinib 0.006 | [10] 0.036 | [11] 0 | [12] 0.151 | [13] 0.014 | [14] -0.048 | [15] 0.007 | [16] -0.031

KATNBL1 (UniProt Q9H079)
active: [8] -0.687
inactive: erlotinib -0.012 | [1] 0.009 | [2] -0.02 | [3] 0.064 | [6] -0.001 | [7] 0.045 | [9] -0.002 | [11] 0.156 | [12] -0.029 | [13] -0.002 | [14] 0.082 | [16] -0.025

HECW2 (UniProt Q9P2P5)
Chain of UniProt Q9P2P5 (Q9P2P5 whole entry, looked up): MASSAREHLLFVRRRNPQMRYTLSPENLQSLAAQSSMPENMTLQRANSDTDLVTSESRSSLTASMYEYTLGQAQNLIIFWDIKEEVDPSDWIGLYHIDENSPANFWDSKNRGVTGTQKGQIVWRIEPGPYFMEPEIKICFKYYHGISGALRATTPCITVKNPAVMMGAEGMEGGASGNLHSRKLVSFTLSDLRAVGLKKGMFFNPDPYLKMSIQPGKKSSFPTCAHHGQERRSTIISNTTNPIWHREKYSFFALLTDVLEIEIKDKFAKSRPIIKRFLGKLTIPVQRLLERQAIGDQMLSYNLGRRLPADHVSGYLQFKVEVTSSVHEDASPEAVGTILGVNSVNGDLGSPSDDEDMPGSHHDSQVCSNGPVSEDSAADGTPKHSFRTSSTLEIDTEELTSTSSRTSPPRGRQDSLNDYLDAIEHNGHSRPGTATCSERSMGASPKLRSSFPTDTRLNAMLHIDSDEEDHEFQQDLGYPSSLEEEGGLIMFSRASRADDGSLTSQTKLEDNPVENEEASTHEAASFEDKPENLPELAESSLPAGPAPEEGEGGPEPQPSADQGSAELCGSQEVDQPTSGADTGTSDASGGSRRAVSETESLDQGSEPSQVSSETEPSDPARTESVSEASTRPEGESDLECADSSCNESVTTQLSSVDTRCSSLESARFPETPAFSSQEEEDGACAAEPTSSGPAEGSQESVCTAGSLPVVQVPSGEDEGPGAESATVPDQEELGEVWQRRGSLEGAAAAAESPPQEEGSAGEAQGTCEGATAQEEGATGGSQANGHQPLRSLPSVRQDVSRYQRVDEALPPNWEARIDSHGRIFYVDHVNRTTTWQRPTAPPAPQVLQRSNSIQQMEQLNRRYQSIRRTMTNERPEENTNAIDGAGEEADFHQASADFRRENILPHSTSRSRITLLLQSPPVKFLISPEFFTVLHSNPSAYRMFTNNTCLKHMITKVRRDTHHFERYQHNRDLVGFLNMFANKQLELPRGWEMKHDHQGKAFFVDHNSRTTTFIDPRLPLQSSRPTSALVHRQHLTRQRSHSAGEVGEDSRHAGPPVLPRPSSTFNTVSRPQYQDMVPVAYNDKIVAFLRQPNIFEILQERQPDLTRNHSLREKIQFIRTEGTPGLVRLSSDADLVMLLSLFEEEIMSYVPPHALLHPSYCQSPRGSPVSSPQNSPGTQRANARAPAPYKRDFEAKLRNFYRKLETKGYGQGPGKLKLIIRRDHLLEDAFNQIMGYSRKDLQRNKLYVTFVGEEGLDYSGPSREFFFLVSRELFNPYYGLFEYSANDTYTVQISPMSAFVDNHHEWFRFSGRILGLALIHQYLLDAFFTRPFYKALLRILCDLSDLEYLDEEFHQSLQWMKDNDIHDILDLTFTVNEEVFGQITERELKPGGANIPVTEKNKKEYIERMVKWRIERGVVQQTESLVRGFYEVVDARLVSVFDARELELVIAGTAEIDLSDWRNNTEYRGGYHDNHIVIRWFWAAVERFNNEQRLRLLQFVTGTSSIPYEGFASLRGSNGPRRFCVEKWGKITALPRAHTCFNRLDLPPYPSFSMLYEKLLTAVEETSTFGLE
inactive: erlotinib -0.012 | [1] 0.009 | [2] -0.093 | [3] 0.013 | [5] -0.075 | [6] 0.023 | [7] 0.029 | [8] -0.118 | IRAK-1-4 Inhibitor I 0.082 | ralimetinib 0.106 | [10] -0.148 | [11] -0.036 | [12] 0.019 | [13] -0.091 | [14] 0.116 | [15] 0.073

HMGN5 (UniProt Q5JSK9)
inactive: [4] -0.128 | [7] 0.008 | [8] -0.076 | ibrutinib 0.051 | [9] -0.007 | [12] -0.094 | [16] -0.005

HDAC3 (UniProt E7ESJ6)
inactive: [9] -0.107 | [16] -0.004

H3-3A (UniProt P84243)
active: [8] -0.315
inactive: erlotinib 0.038 | [1] 0.001 | [2] 0.048 | [3] -0.033 | [4] -0.055 | [6] 0.056 | [7] -0.053 | ibrutinib 0.042 | [9] -0.047 | [11] 0.013 | [14] -0.034 | [16] -0.086

HTT (UniProt P42858)
inactive: erlotinib 0.018 | [1] -0.051 | [2] -0.067 | [3] 0.037 | [4] 0.032 | [5] -0.041 | [6] -0.138 | [7] -0.04 | [8] -0.05 | IRAK-1-4 Inhibitor I -0.027 | ibrutinib 0.11 | ralimetinib 0.065 | [10] 0.008 | [11] -0.032 | [12] 0.047 | [13] -0.032 | [14] 0.035 | [15] 0.04

HOMER3 (UniProt Q9NSC5)
inactive: [4] -0.078 | ibrutinib -0.095 | [9] -0.01 | [14] -0.028 | [16] 0.048

GYPA (UniProt P02724)
Chain of UniProt P02724 (P02724 whole entry, looked up): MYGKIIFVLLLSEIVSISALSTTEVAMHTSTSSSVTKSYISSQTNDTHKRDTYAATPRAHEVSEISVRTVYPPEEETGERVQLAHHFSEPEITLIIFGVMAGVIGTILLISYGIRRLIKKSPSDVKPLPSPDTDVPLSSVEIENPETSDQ
inactive: erlotinib -0.109 | [1] -0.107 | [2] 0.13 | [3] 0.061 | [4] 0.059 | [5] 0.023 | [6] 0.048 | [7] -0.004 | [8] 0.043 | IRAK-1-4 Inhibitor I 0.017 | ibrutinib 0.318 | [9] 0.102 | ralimetinib -0.052 | [10] 0.054 | [11] -0.095 | [13] -0.085 | [14] 0.018 | [15] -0.037 | [16] -0.034

HNRNPUL1 (UniProt M0R247)
inactive: erlotinib -0.046 | [2] 0.079 | [4] -0.049 | ibrutinib -0.045 | [11] 0.016

GORASP1 (UniProt Q9BQQ3)
Chain of UniProt Q9BQQ3 (Q9BQQ3 whole entry, looked up): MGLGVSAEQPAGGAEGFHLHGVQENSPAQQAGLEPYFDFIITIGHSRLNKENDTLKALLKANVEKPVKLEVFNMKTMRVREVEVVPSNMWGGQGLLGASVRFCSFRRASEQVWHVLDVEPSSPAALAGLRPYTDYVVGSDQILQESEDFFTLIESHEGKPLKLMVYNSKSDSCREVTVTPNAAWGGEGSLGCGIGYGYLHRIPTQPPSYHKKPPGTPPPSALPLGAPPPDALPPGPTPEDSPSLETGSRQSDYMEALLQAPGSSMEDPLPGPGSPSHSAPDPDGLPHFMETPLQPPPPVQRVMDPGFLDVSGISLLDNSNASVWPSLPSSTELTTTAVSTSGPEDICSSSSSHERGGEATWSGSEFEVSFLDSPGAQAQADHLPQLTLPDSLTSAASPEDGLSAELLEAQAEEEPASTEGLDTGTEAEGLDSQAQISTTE
inactive: erlotinib -0.081 | [1] -0.026 | [2] -0.019 | [3] 0.05 | [5] 0.01 | [6] -0.057 | [7] 0.049 | [8] 0.018 | IRAK-1-4 Inhibitor I -0.023 | [9] 0.137 | ralimetinib -0.01 | [10] -0.011 | [11] 0.019 | [12] 0.038 | [13] 0.027 | [14] -0.061 | [15] -0.034 | [16] -0.02

HSPBAP1 (UniProt Q96EW2)
Chain of UniProt Q96EW2 (Q96EW2 whole entry, looked up): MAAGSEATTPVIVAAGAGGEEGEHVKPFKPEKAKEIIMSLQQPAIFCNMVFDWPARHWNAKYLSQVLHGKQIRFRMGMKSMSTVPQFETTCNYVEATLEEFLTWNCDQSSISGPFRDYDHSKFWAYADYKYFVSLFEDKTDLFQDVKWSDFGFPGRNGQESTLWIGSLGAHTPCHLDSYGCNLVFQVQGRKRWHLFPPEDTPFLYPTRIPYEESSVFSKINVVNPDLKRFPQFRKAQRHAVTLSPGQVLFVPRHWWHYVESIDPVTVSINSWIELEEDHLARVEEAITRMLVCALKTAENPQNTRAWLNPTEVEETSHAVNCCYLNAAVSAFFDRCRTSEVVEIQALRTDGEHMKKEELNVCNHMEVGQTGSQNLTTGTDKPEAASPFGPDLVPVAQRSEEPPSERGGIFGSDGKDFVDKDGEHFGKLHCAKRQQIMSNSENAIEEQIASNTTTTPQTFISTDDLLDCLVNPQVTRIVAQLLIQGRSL
inactive: erlotinib 0.064 | [2] -0.098 | [4] -0.079 | [5] -0.072 | [7] 0.002 | [8] 0.031 | IRAK-1-4 Inhibitor I -0.002 | ibrutinib -0.008 | [9] 0.039 | ralimetinib -0.056 | [10] -0.095 | [11] 0.038 | [12] -0.214 | [13] -0.324 | [14] 0.002 | [15] 0.084 | [16] 0.084
